# Assay results reported in PubChem BioAssay (Tox21).
# Values without a mark were called inactive. The source made the active and inactive calls. Calls come from the whole dose curve; as a rule, active = well fitted curve in the direction sought with a large enough effect in the repeat runs; inconclusive = weak or mixed curves; inactive = flat fitted curve, though single readings scatter.
# Assay: qHTS assay to test for compound auto fluorescence at 460 nm (blue) in HepG2 cell free culture (AID 720685)
# Conditions: Cell-free culture medium, blue autofluorescence 405/460 nm; series mostly up to 91.3 µM; fluorescence, % of fluorescent control: at the top concentration
# Source text: U.S. Tox21 Program National Center for Advancing Translational Sciences [NCATS] NIH Chemical Genomics Center [NCGC] U.S. Environmental Protection Agency [EPA] National Institutes of Environmental Health Sciences [NIEHS] National Toxicology Program [NTP] U.S. Food and Drug Administration [FDA] Tox21 Assay Overview: Compound auto fluorescence often interferes with screening of the compound library against various biological targets and signaling pathways. Some of these compounds may have fluorophoric properties. Such properties may interfere with the assay outputs resulting in false positives and/or negatives. To decrease such complications and ensure the compound activities are relevant in terms of biological response, the Tox21 10K compound library was screened for auto fluorescence. From the fluorophores used as reporter signals in our screening assays, the auto fluorescence equivalencies of compounds against three fluorophores have been evaluated: Triamterene, Fluorescein and Rose Bengal sodium for blue, green and red fluorescence, respectively. The fluorescence intensities were measured using Excitation/Emission wavelengths at 405/460nm, 485/535nm and 540/590nm for blue, green and red labels, respectively. This assay includes the blue fluorescence data.
# Tox21 Assay Protocol Summary: 5 uL of culture medium (MEM containing 10% FBS) per well was dispensed into black wall/clear bottom 1536-well plates using a Multidrop Combi Dispenser (ThermoFisher Scientific, Waltham, MA). After 23 nL compound or DMSO vehicle was transferred into assay plate by a pintool work station (Kalypsys, San Diego, CA), fluorescence intensities in the assay plates were measured by an Envision (PerkinElmer, Shelton, CT) plate reader using three labels for measuring blue, green and red fluorescence at […] 460, 535 and 590nm respectively.
# % is set by controls: 0 for no effect and ±100 for the full control effect.
SMILES,"fluorescence, % of fluorescent control",Potency
Oc1ccc(O)c2c(O)cccc12,-0.0151%,
CNS(=O)(=O)Cc1ccc2[nH]cc(CCN(C)C)c2c1,0.0198% [at 46 µM],
CCCCOC(O)CC (stereo not given),-0.0102%,
Cc1cc(C)c(S(=O)(=O)O)cc1N=Nc1cc(S(=O)(=O)O)c2ccccc2c1O,-0.856%,
Cc1ccccn1,,inactive
CCCCCOC(=O)c1ccc(O)cc1,0.0452% [at 95.7 µM],
CC(C)CCCCCCOC(=O)c1ccc(C(=O)OCCCCCCC(C)C)c(C(=O)OCCCCCCC(C)C)c1,0.0689%,
OCC1CC2CC1C1CCC(CO)C21 (stereo not given),-0.151%,
Cn1c(NCCN(CCO)CCCc2ccc([N+](=O)[O-])cc2)cc(=O)n(C)c1=O,-0.037% [at 46 µM],
CC(C)CCCC(C)CCO (stereo not given),-0.166%,
CCCCOc1ccc(CC(=O)NO)cc1,0.0098% [at 18.6 µM],
C1=Cc2ccccc2C1,0.0309%,
O=CNc1ccccc1,-0.132%,
C1CCC2OC2C1 (stereo not given),0.0119% [at 95.7 µM],
CCN(CC)C(C)CN1c2ccccc2Sc2ccccc21 (stereo not given),0.0011% [at 18.6 µM],
O=C(O)C(c1ccc(Cl)cc1)c1ccc(Cl)cc1,-0.0711%,
C=CC(C)(CCC=C(C)C)OC(=O)c1ccccc1 (stereo not given),0.137%,
O=C1CCCCCO1,-0.0691%,
O=C(c1ccc(O)cc1)c1ccc(O)cc1,0.0902%,
CC(C)c1ccc2c(C(C)C)cc(C(C)C)c(S(=O)(=O)O)c2c1,0.0492% [at 95.7 µM],

SMILES,"fluorescence, % of fluorescent control",Potency
CCOc1ccc(NC(=O)CC(C)=O)cc1,-0.112%,
C[Si](C)O[Si](C)(C)O[Si](C)(C)O[Si](C)C,0.0253%,
C=Cc1c(C)c2cc3[nH]c(cc4nc(cc5nc(cc1[nH]2)C(C)=C5CCC(=O)O)C(CCC(=O)O)=C4C)c(C)c3C=C,0.0201% [at 46 µM],
CC(C)(C)c1cc(O)c(C(C)(C)C)cc1O,0.121%,
N#Cc1c(F)cccc1F,-0.0539%,
O=C(O)/C=C/c1cnc[nH]1,0.042%,
CCCCOc1cc(C(=O)OCCN(CC)CC)ccc1N,0.0523% [at 18.6 µM],
CCCCc1cc2ccccc2c(OCCN(C)C)n1,-0.0015% [at 18.6 µM],
CC[C@H](C)[C@@H](C(=O)O)n1sc2ccccc2c1=O,0.0209%,
Cc1occc1S,0.118%,
S=C(S)NCCNC(=S)S,-0.0483%,
CC(O)C1CCCCC1 (stereo not given),-0.0134%,
CCCCOC(=O)/C=C\C(=O)OCCCC,0.0758% [at 95.7 µM],
CC(=O)/C(C)=C/C1C(C)=CCCC1(C)C (stereo not given),0.14%,
CN1CCN(C2=Nc3ccccc3Sc3ccc(Cl)cc32)CC1,0.012% [at 46 µM],
CCCC(C)C,0.0609%,
C=CC[N+]1([C@H]2C[C@H]3[C@@H]4CC[C@H]5C[C@H](OC(C)=O)[C@@H](N6CCCCC6)C[C@]5(C)[C@H]4CC[C@]3(C)[C@H]2OC(=O)CC)CCCCC1,4.85% [at 46 µM],
Nc1ccc(C(=O)Nc2ccccc2N)cc1,0.0093% [at 46 µM],
CCCCCOC(=O)COc1cc(N2C(=O)C3=C(CCCC3)C2=O)c(F)cc1Cl,0.36%,
CN(C)CCCNCCCN,0.234%,
